Inconclusive results are not listed. A call without a number means that no potency is given here. Active and inactive are the calls of the source. The call rests on the fitted dose curve; in most records, active means well fitted cell-killing curve with a large enough effect in the repeat runs; inconclusive means weak or mixed curves, or effect the other way; inactive means flat fitted curve, though single readings scatter.
What was measured:
[1] = cAMP Responsive Elements (CRE) small molecule antagonists, cell-based qHTS assay: qHTS cell viability counter screen (AID 2060913); conditions: CRE-bla HEK293T viability, CellTiter-Glo luminescence, 5 h; series mostly up to 92.4 µM; further: nearly all actives have a fitted effect of over 40% in size
In short: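 Cytotoxicity read in the same wells as the CRE-bla HEK293T antagonist assay: after 3 h compound with 0.25 uM NKH477 final and 2 h beta-lactamase substrate, CellTiter-Glo luminescence measured.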

[2] = cAMP Responsive Elements (CRE) small molecule agonists, cell-based qHTS assay: qHTS cell viability counter screen (AID 2060914); conditions: CRE-bla HEK293T viability, CellTiter-Glo luminescence, 5 h; series mostly up to 92.4 µM;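 further: viability read after 3 h of compound exposure; nearly all actives have a fitted effect of over 50% in size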
In short: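 CRE-bla HEK293T cells in 10% dialyzed FBS medium were exposed to compounds for 3 h at 37C after 18 h plating. CellTiter-Glo was then added in the same wells, and luminescence was read after 30 min at room temperature.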

Compound | Potency [1] | Potency [2]
N#Cc1ccc(C2CCCc3cncn32)cc1 (stereo not given) | inactive | inactive
CC(Cl)C(Cl)Cl (stereo not given) | inactive | inactive
CC(C)c1nnc2ccc(-c3ocnc3-c3cc(F)ccc3F)cn12 | inactive | inactive
NCCc1cnc[nH]1 | inactive | inactive
O=Cc1ccc(Cl)c([N+](=O)[O-])c1 | inactive | inactive
Nc1c(Cl)cc(Cl)cc1Cl | inactive | inactive
O=C1CCCCCN1 | inactive | inactive
CCC(C)c1ccccc1 (stereo not given) | inactive | inactive
CCOC(=O)/C=C/C(=O)OCC | inactive | inactive
CC(O)(P(=O)(O)O)P(=O)(O)O | inactive | inactive
